In PubChem BioAssay AID1794835 (Parasite Biology Lab, Institute for Biomedicine and …, 2023) one finds inhibition and outcome data, which are given here for 46 molecules.

Among all 2,500 compounds or so, about 45 (2%) were called active. Rule as the data show it: active = inhibition mostly above about 45% (no sharp cut-off); inactive = mostly below about 37%. This excerpt belongs to a sample that is enriched for actives.

The nature of the experiment: anti-Giardia activity of synthetic compounds – Compounds Australia Scaffold Library subset, 24/48 h, primary screen (AID 1794835).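 As to inhibition: 0% = parasite counts in DMSO vehicle wells.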 The note with it: Giardia lamblia BRIS/91/HEPU/1279 trophozoite counts, imaging, at 10 µM.
The mark [1] stands for this setting: measured here: growth inhibition at 24 h, stronger effect = higher value.

Take `Cc1nc(C2(NC(=O)CCc3ncc(-c4ccccc4F)o3)CCCCC2)no1`: the inhibition entry is “inactive”. For `Cc1ccc(NC(=O)c2nnc(C3CCCN3C(=O)NC3CCCC3)s2)cc1` (configuration not stated), the inhibition (stronger effect = higher value) is 4.4% (inactive) and the inhibition under setting [1] turned out to be 1%.

For the molecule `CCN(Cc1cccs1)C(=O)CN1CCC(n2c(=O)[nH]c3ccccc32)CC1`, the inhibition result was “inactive”. For `CN1CCN(CCNC(=O)CN2C(=O)C3CCCCN3c3ccc(C(=O)N4CCCC4)cc32)CC1` (configuration not stated), the inhibition is 13% (inactive) (stronger effect = higher value) and 11.7% under setting [1]. Consider `Cc1ccc(NC(=O)CN2C(=O)C3CCCCN3c3ccc(C(=O)N4CCCC4)cc32)cc1` (configuration not stated), for which the inhibition was 62.4% (active) (stronger effect = higher value) and 35.5% under setting [1].

Consider `O=C(CN1C(=O)COc2ccc(C(=O)N3CCCCC3)cc21)NCc1ccccc1`, for which the inhibition result is “inactive”. Consider `O=C(NCCCN1CCN(c2ccccc2)CC1)c1noc2c1CCCCC2`, for which, for the setting “stronger effect = higher value”, the inhibition was 9.7% (inactive). On to `Cc1cccc(CC(=O)N2CCN(c3nc4cccnc4n(Cc4ccccc4)c3=O)CC2)c1`, for which the inhibition was 38.8% (inactive) (stronger effect = higher value) and 12.1% under setting [1]. With `CCN1CCCc2cc(C(=O)N3CCOCC3)sc21`, the inhibition entry is “inactive”.

With `Cc1nccc2[nH]c(=O)c(C(=O)NCCCN(C)C3CCCCC3)cc12`, the molecule was classed as inactive. Under setting [1], this molecule gave an inhibition of 0.2%. With `CCC1Cn2c(C(=O)NCCN(C)C3CCCCC3)cc3cccc(c32)O1` (configuration not stated), the inhibition (stronger effect = higher value) is 53.7% (active) and the inhibition under setting [1] amounted to 13.8%. On to `Cc1cc(C)c2c(=O)n(CC(=O)Nc3ccc(Br)cc3)c(=O)n(C)c2n1`, for which the result was inactive. In addition, the inhibition under setting [1] is 4.9%. Take `CCC1CCCCN1C(=O)Cn1c(C(=O)OC)cc2occc21` (configuration not stated): the inhibition (stronger effect = higher value) was 8.8% (inactive).

For `CC(C)C(=O)N1CCN(c2nc3ccccc3c3nnc(-c4cccs4)n23)CC1`, the inhibition entry is “inactive”. On to `Cc1cc2n(n1)CCCN2CC(=O)N1CCN(c2cccc(Cl)c2)CC1`, for which the inhibition (stronger effect = higher value) is 5.3% (inactive). Turning to `CCc1nnc2c3ccccc3nc(N3CCN(c4cccc(Cl)c4)CC3)n12`, the inhibition (stronger effect = higher value) was 73.1% (active) and the inhibition under setting [1] is 33.5%.

As for `O=C1CC(C(=O)N2CCN(c3ccccc3F)CC2)CN1Cc1ccccc1` (configuration not stated), the inhibition entry is “inactive”.

As to `COc1cccc(CCC(=O)N2CCCC(c3nnc4n3CCCCC4)C2)c1` (configuration not stated), the inhibition by setting is: (stronger effect = higher value) 2.6% (inactive); under setting [1], 2.1%.

For `O=c1c2cnc(N3CCCCC3)nc2ccn1CCc1ccccc1`, the inhibition result is “inactive”. Turning to `O=C(c1ccco1)N1CCC(NS(=O)(=O)c2ccc(Cl)cc2)CC1`, the result was inactive. Moreover, under setting [1], the inhibition came to 0.2%. Consider `O=C(Nc1ccccc1)c1cc(-c2cccs2)n(C2CCS(=O)(=O)C2)n1` (configuration not stated), for which the inhibition was 1.7% (inactive) (stronger effect = higher value) and 9.1% under setting [1]. For `Cc1cccc(-c2noc(Cn3cccn3)n2)c1`, the result was inactive. The inhibition under setting [1] came to 3.8%. `Cc1ccc(S(=O)(=O)NC2CCN(C(=O)Cc3ccc(Br)cc3)CC2)cc1`: the inhibition was 3.1% (inactive) (stronger effect = higher value) and 2% under setting [1]. In the same order, the values of `Cc1ccnc(N2CCCC(C(=O)NC3CCCC3)C2)n1` (configuration not stated) are 10.9% (inactive) and 2.5%. `O=C(C1CCN(S(=O)(=O)c2ccccc2)CC1)N1CC=C(c2ccccc2)CC1`: the call was inactive. Besides, the inhibition under setting [1] was 1%. On to `Cc1ccnc(N2CCCC(C(=O)N3CC=C(c4ccccc4)CC3)C2)n1` (configuration not stated), for which the inhibition by setting is: (stronger effect = higher value) 46.1% (active); under setting [1], 18%. For `CC(NC(=O)Cc1csc(Cc2ccccn2)n1)c1ccc(F)cc1` (configuration not stated), the result was inactive. Further, the inhibition under setting [1] worked out at 5.1%. As to `Cc1ncc([N+](=O)[O-])n1Cc1csc(Cc2ccccc2)n1`, the inhibition runs as follows: (stronger effect = higher value) 67% (active); under setting [1], 30.1%. Regarding `O=c1c2ccsc2ncn1Cc1nc(Cc2ccccc2)no1`, the inhibition result is “inactive”. Still for that read-out and setting: as for `O=C(Cc1ccccc1)NCc1nc(-c2ccc3c(c2)nnn3C2CCCC2)no1`, the entry is “inactive”. In the case of `O=C(NCc1cccc(C(F)(F)F)c1)C1CCCN(c2nccnc2Oc2ccccc2)C1` (configuration not stated), the inhibition (stronger effect = higher value) is 15.6% (inactive). For `COc1ccc(CNC(=O)N2CCC(c3ccn4ncc(C(=O)N5CCOCC5)c4c3)CC2)cc1`, the inhibition by setting is: (stronger effect = higher value) 0.7% (inactive); under setting [1], 3.8%. As to `CCCCN(CCCC)S(=O)(=O)c1ccc2c(c1)CCCC(=O)N2`, the inhibition (stronger effect = higher value) is 27.2% (inactive) and the inhibition under setting [1] was 13.8%. On to `COCCCN(Cc1ccco1)C(=O)Cn1cnc2onc(-c3ccc(Cl)cc3)c2c1=O`, for which the inhibition result is “inactive”. On to `CCCn1nc(C(=O)N2CCCN(C(C)=O)CC2)ccc1=O`, for which the inhibition result is “inactive”. As for `NCc1c2n(c(=O)n(CC(=O)Nc3ccc4c(c3)OCCO4)c1=O)CCCCC2`, the inhibition entry was “inactive”. Regarding `Cc1sc(C(=O)N2CCCC2)c2ncnc(NCc3ccc(F)c(Cl)c3)c12`, the inhibition runs as follows: (stronger effect = higher value) 23.9% (inactive); under setting [1], 14.4%. In the case of `CCNS(=O)(=O)c1cc(-c2ccc(=O)n(CC)n2)sc1C`, the inhibition result was “inactive”. With `Cc1cccc(CNS(=O)(=O)c2cc(-c3csc(C)n3)sc2C)c1`, the inhibition (stronger effect = higher value) is 63.6% (active) and the inhibition under setting [1] came out at 21.2%.

As to `Cc1sc(-c2ccc(=O)[nH]n2)cc1S(=O)(=O)NCc1cccnc1`, the inhibition result was “inactive”.

With `CCc1nc(-c2cc(S(=O)(=O)NCc3ccc(F)c(Cl)c3)c(C)s2)cs1`, the inhibition was 43.9% (active) (stronger effect = higher value) and 15.2% under setting [1]. In the case of `CCc1nc(-c2cc(S(=O)(=O)NCc3ccccc3)c(C)s2)no1`, the inhibition entry is “inactive”.

As for `CN1CCN(CC2CCN(C(=O)Cc3cccc4ccccc34)CC2)CC1`, for the setting “stronger effect = higher value”, the inhibition is 17.7% (inactive). As for `COc1cccc(Nc2nc(N3CCN(c4ccccc4)CC3)nc3c2cnn3C)c1`, the inhibition by setting is: (stronger effect = higher value) 5.8% (inactive); under setting [1], 6.1%. For the molecule `COc1cccc(-c2noc(Nc3cccc(C)c3)n2)c1`, the result was inactive. The molecule further yielded an inhibition under setting [1] of 3.1%.

On to `COc1cccc(Nc2c3c(nc4ccccc24)CCC3)c1`, for which the inhibition was 62.3% (active) (stronger effect = higher value) and 22% under setting [1].
